High-throughput results: PubChem BioAssay, National Center for Advancing Translational Sciences (NCATS)
ATXN2 expr inh: ATXN2 expression inhibition | HEK-293 ATXN2-luciferase reporter, luminescence, 24 h | Potency, µM (titrated, usually from 57 µM), hits mostly inhibitors | 360,000 compounds, 0.72% hits | AID 1745845; also: nearly all actives have a fitted effect of over 55% in size
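qHTS (up to 57 uM final) was run with 24 h compound exposure of reporter cells at 37 °C. Each well was multiplexed: SteadyGlo luminescence measured ATXN2-luciferase expression after a fluorogenic Gly-Phe-AFC viability readout (25 uM final).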
Nrf2 activator: activators of Nrf2 (ARE) signaling | 410,000 compounds, 0.31% hits | AREc32 ARE-luciferase reporter (MCF7-derived line), luminescence, 24 h | AID 624171 | Potency, µM (top dose mostly 46.1 µM), most hits filed as activators; also: nearly all actives have a fitted effect of over 65% in size
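Each well held 1000 AREc32 cells, which were incubated with compound for 24 hr at 37 deg C after overnight attachment, and ARE reporter activity was quantified by firefly luciferase luminescence.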
A549 viability: counter-screen for Nrf2 inhibitors: cytotoxicity in A549 cells. Potency, µM (titrated, usually from 46 µM), usual class: inhibitors. 390,000 compounds, 0.16% hits. AID 504648. A549 ARE-Fluc cells, CellTiter-Fluor viability, 18-24 h
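A549 ARE-Fluc cells in 5% FBS OPTI-MEM, 5000 cells/well, rested 2 h then exposed to compounds in concentration-response for 18-24 h at 37 °C. Viability by CellTiter-Fluor fluorescence (Ex 405/Em 525) after 30 min; luciferase luminescence (BugLite, 15 min, RT) read afterwards.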
Nrf2 block: blocks Nrf2 signaling; A549 ARE-Fluc reporter, luciferase luminescence, 18-24 h; Potency, µM (top dose mostly 46 µM), most hits filed as inhibitors; 360,000 compounds, 2.1% hits; also: nearly all actives have a fitted effect of over 60% in size
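Nrf2 activity is the BugLite luminescence, read 15 min after reagent at room temperature, following CellTiter-Fluor cytotoxicity readout (30 min, 37C). Compound titrations were applied for 18-24 h to 5000 A549 ARE_Fluc cells/well in 5% FBS OPTI-MEM.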
ATXN viability: viability counter-screen for ATXN expression inhibitors; Potency, µM (top dose mostly 56.7 µM), hits mostly cytotoxic; S2 cells (HEK-293 line with an ATXN2-luciferase reporter) viability, CellTiter-Fluor protease fluorescence, 24 h; 400,000 compounds, 0.49% hits; also: nearly all actives have a fitted effect of over 40% in size
Hits are given with their value; n = inactive; u = inconclusive; x = not tested or not shown; [ ] = another dose, or the depositor's remark. Only some compounds are listed: those with a hit (about 2.9% of all), similar ones and a draw of the others. Calls follow the shape of the dose curve; as a rule, active = well fitted curve in the direction sought with a large enough effect; inconclusive = small, poorly fitted or top-dose-only effect, or another doubt; inactive = no such curve, though single readings can be large; an effect the other way counts as inactive or inconclusive.

SMILES	ATXN2 expr inh	Nrf2 activator	A549 viability	Nrf2 block	ATXN viability
O=C(NCCSc1c(-c2ccc(Br)cc2)[nH]c2ccccc12)c1ccc(S(=O)(=O)N2CCOCC2)cc1	n	n	n	n[9.27 µM]	u
O=C(Nc1cccc(-c2nnc(-c3ccco3)o2)c1)c1ccccc1	n	n	n	u	n
CC(=Cc1ccccc1)C=C1SC(=S)N(CC(=O)O)C1=O	n	x	x	x	x
O=C(c1cccnc1)C1CCCN(Cc2ccc3c(c2)CN(C(=O)c2cnccn2)CCO3)C1 (configuration not stated)	x	x	x	x	n
Clc1ccc(-c2csc(N/N=C/c3cccnc3)n2)c(Cl)c1	n	n	n	13µM	n
CN1CCC(Nc2ncc3ncnc(Nc4ccc(F)c(Cl)c4)c3n2)CC1	28µM	x	x	x	u
O=C(CSc1ncc(-c2ccccc2)n1CC1CCCO1)N1CCCCC1 (configuration not stated)	n	n	n	n	n
Cc1[nH]nc2c1-c1nc3ccccc3nc1C(C)(C)C2	n	n	15µM	15µM	n
O=Cc1ccc(O)c2ncccc12	3.5µM	u	n	u	x
COC(=O)c1sc2cccc(F)c2c1S(=O)(=O)NCc1ccccc1Cl	n	13µM	n	n	n
COC(=O)c1nc(NC(=O)c2ccc(Br)cc2)n[nH]1	n	n	n	n	n
CCc1ccccc1S(=O)(=O)Cc1ccc(C(=O)NCc2ccc(Cl)cc2)o1	u	n	n	u	u
Cc1cc(NCc2ccccn2)nc2ccccc12	n	n	n	n	n
COc1cc(=O)n2c(c1C(=O)NCc1ccco1)CCN(Cc1ccc3nsnc3c1)CC2	x	x	x	x	n
O=C(c1ccoc1)N1CCN(c2cc(-c3ccco3)nc3cc(-c4ccccc4)nn23)CC1	25µM	n	x	x	u
Cc1ccccc1CNC(=O)c1c(C)oc2c1C1=NCCN1C=N2	n	n	n	u	n
CC(=O)c1cccc(NS(=O)(=O)c2ccc(N/C=C\C(=O)c3ccc(F)cc3)cc2)c1	u	n	u	26µM	n
COc1ccc(CNCCC(c2ccc(OC(C)C)cc2)C(C)C)cc1OC (configuration not stated)	32µM	n	u	n	x
COc1ccc(-c2[nH]c3ccccc3c2SCCNC(=O)c2cc(OC)c(OC)c(OC)c2)cc1	n	n	n	n[9.27 µM]	u
CCC1(OC(=O)CN(C)C)C(=O)OCc2c1cc1n(c2=O)Cc2cc3c(N)cccc3nc2-1 (configuration not stated)	u	n	u	0.65µM	u
CNc1nc(NCCOc2ccccc2)c2sccc2n1	n	n	x	x	u
O=C(Nc1cccc(NC(=O)c2cccs2)c1)c1ccc([N+](=O)[O-])o1	u	u	n	n	u
CCCCn1nc(NC(=O)c2cccs2)c2cc3cc(OC)ccc3nc21	n	n	n	x	x
CCn1c(C)nc2cc(C(=O)N/N=C/c3cccc(OC)c3O)ccc21	14.1µM	n	n	n	n
Cc1ccc2c(Cl)cc(Cl)c(OCC(=O)Nc3cccc(S(=O)(=O)N(C)C)c3)c2n1	n	n	n	n	n
C/C(CC(=O)Nc1ccc(Cl)c(C(F)(F)F)c1)=N\NC(=O)c1cccc(O)c1	n	n	n	n	n
